Source: PubChem BioAssay (NCI)
About 83,000 compounds went through this panel and 20% of them were active in at least one assay; those are over-represented in the sample as a whole.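 A percent growth of 40 corresponds to 60% growth inhibition; 0 means no net growth; -100 means all cells died. Active threshold: below 10.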 Unmarked numbers belong to inactive results. Active and inactive are the calls of the source.

system: HL-60(TB) leukemia; assay: NCI-60 one-dose screen, 48 h (100 = growth as untreated, 0 = no growth, -100 = all killed); conditions: 10 µM unless noted

Row | SMILES | growth
1 | CN(C)c1nc(NCCNS(=O)(=O)c2ccc(C(=O)/C=C/c3ccccc3)cc2)nc(N2CCOCC2)n1 | 33%
2 | Cc1cc(=O)oc2cc(OCCCCOc3ccc(/C=C/C(=O)Nc4ccccc4[N+](=O)[O-])cc3)ccc12 | 101%
3 | C[C@H]1[C@@H](CC(=O)N[C@@H](Cc2coc3ccccc23)B(O)O)O[C@@H]2OC3(C)CC[C@H]4[C@H](C)CC[C@@H]1[C@@]24O3 | 11.2%
4 | COc1ccc2[nH]c(=O)c(CSc3cccc(N)c3)cc2c1 | 51.3%
5 | Cc1ccc(C(=O)NN2C(=O)/C(=C/C=C/c3ccc([N+](=O)[O-])o3)SC2=S)cc1 | 2.23% (active)
6 | CCOC(=O)CNC(=O)CN(Cc1ccccc1)C(=O)[C@@]1(C)CCC[C@]2(C)[C@H]3CC4C(C(C)C)=C[C@]3(CC[C@H]21)[C@@H]1C(=O)CCC(=O)[C@H]41 | 2.73% (active)
7 | N#Cc1ccc(-c2nn(-c3ccc(C(=O)O)cc3)cc2CNc2cccc(Br)c2)cc1 | 47%
8 | Cc1cccc(/C=C/c2ccc(NC(=S)NCCCCN(C)C)cc2)c1 | -37.7% (active)
9 | Cc1ccc(-c2nc(Nc3ccc(S(N)(=O)=O)cc3)c3ccccc3n2)cc1 | 24.9%
10 | O=C(NNC(=S)NC(=O)c1ccccc1)c1ccc(OCc2nc3ccc(Cl)cc3[nH]2)cc1 | 1.3% (active)
11 | O=C1Nc2ccccc2/C1=C\c1ccc(OCC(=O)c2ccc(Br)cc2)cc1 | 40.4%
12 | O=c1oc2ccccc2cc1-c1csc(N2N=C(c3ccccc3)CC2c2ccc(N3CCOCC3)cc2)n1 (configuration not stated) | 96.5%
